# STAT1 act – increases IFN-gamma driven STAT1 reporter signal. NIH 3T3 STAT1-luciferase reporter, luminescence; 100% = IFN-gamma alone, no compound. activation (% of control), % at 5.5 µM. 2.6% of 200,000 active;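 active means activation above the screen-wide mean activation plus 3 SD, cut at about 130% in these data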;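 further: raw ratio to IFN-gamma control signal so 100% means no change and 0% no light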
# Wee1 degr inh – inhibitors of human Wee1 degradation | AID 1321 | 1.2% of 220,000 active | HeLa Luc-Wee1K328M stability, luciferase luminescence; 100% = proteasome inhibitor MG132 effect | P30291 | reporter increase, % at 5 µM;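 active means activation above the mean of all tested compounds plus 3 SD, set per screening run, cut at about 8.8% in these data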;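 further: cells exposed to compound for 20 h before luminescence read; 0% = DMSO alone and 100% = MG132 at 30 µM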
# Target sequence (P30291 whole entry K328M): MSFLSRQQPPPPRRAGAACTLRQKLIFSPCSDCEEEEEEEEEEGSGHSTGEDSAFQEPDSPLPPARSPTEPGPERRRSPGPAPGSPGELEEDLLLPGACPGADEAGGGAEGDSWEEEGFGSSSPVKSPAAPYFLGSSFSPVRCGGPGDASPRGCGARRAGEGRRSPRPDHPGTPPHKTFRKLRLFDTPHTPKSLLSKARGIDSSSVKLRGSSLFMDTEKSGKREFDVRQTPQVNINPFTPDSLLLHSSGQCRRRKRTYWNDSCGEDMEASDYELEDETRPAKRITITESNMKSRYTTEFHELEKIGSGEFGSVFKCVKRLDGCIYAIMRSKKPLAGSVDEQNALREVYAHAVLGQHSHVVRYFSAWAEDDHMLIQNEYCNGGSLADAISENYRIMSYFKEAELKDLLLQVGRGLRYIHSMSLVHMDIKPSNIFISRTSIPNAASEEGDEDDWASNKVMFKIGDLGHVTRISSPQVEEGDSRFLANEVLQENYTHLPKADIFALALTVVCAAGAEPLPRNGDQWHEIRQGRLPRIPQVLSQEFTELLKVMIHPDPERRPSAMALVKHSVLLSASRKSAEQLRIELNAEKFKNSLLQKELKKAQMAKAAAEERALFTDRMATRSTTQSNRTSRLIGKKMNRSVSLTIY
# APP 5'UTR act – APP 5'UTR luciferase reporter activation; 1% of 190,000 active; AID 1276; SH-SY5Y APP 5'UTR luciferase reporter, luminescence; zero percent = DMSO vehicle wells; activation, % at 2 µM;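 active means activation above a set limit, based on mean plus 3 SD of controls, cut at about 140% in these data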
# Hsp70 act – switches on Hsp70 transcription | HeLa Hsp70 promoter luciferase reporter, luminescence; scaled: vehicle 0, proteasome-inhibitor control 100% | activation, % at 10 µM | 0.04% of 200,000 active | AID 1203;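 active means activation above the mean across all tested compounds plus 3 SD, cutoff set per campaign, cut at about 5.5% in these data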;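 further: 100% = MG132 at 30 µM as the positive control and 0% = DMSO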
# APP 5UTR inh – APP translation inhibition; SH-SY5Y APP 5'UTR-luciferase reporter, luminescence; inhibition, % at 2 µM; 0.82% of 190,000 active;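 active means inhibition above a set limit, derived from the sample mean plus 3 SD, cut at about 45% in these data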
# NF-kB neuron act – NF-kB expression increase, human neuronal cells; 1.6% of 190,000 active; AID 1239; NF-kB reporter expression; stronger effect = higher value; fold change at 12.5 µM; in the data active means fold change above about 3.3
# STAT1 activ conf – confirmation of STAT1 signaling activators; shares compounds with STAT1 act; NIH 3T3 STAT1-luciferase reporter, IFN-gamma potentiation, luminescence; 100% = IFN-gamma EC80 alone, no compound; activation (% of control), % at 5.7 µM; 97% of 1,200 active;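 active means activation above a set limit carried over from the earlier primary STAT1 screen, cut at about 140% in these data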;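 further: simple ratio to median IFN-gamma plus DMSO wells so 0% means no light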
# NFkB act STAT1ct – NF-kappaB activation in STAT1 activator counter-screen. shares compounds with STAT1 act. HEK293T NF-kB luciferase reporter, TNF-alpha stimulated, luminescence; 100% = TNF-alpha with vehicle only. activation (% of control), % at 5.7 µM. 43% of 1,200 active. AID 1306;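 active means activation above the mean of solvent-only control wells plus 3 SD, set per campaign, cut at about 130% in these data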;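 further: TNF-alpha given at a submaximal dose yielding about 80% of full reporter signal; values are well signal over median control so 100% means no change and 0% no light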
# STAT3 act STAT1c – human STAT3 activation in STAT1 activator counter-screen; 46% of 1,200 active; AID 1316; activation (% of control), % at 5.7 µM; U3A cells STAT3-luciferase reporter, IL-6, luminescence; cells lack STAT1; 100 = IL-6 alone, no compound effect; shares compounds with STAT1 act;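 active means activation above the solvent-only control well mean plus 3 SD, set per plate batch, cut at about 110% in these data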;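 further: 0% = no luminescence and 100% = median IL-6 plus DMSO wells; higher means more STAT3 reporter activation so hits are non-selective activators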
# Numbers without * were called inactive; / = no result shown. Shown are actives, neighbours in structure and some others; about 4.8% of the full set was active somewhere.
SMILES,STAT1 act,Wee1 degr inh,APP 5'UTR act,Hsp70 act,APP 5UTR inh,NF-kB neuron act,STAT1 activ conf,NFkB act STAT1ct,STAT3 act STAT1c
O=C(N/N=C/C=C/c1ccccc1)c1cccs1,157*,1,78,0,-78,3.5*,165*,137*,99
O=C(NCCCN1CCOCC1)C1CC(=O)N(CCc2ccccc2)C1 (centres undefined),91,4,-8,0,8,1.2,/,/,/
CCN(CC)c1ccc(N=Nc2nn(C)c(C)c2[N+](=O)[O-])cc1,178*,2,142*,0,-142,5.7*,222*,140*,107
COc1ccccc1C(=O)COC(=O)c1ccc(N(C)C)cc1,174*,-1,142*,0,-142,1,175*,134*,132*
CC(C)(C)OC(=O)NCCNC(=O)c1cccs1,/,2,/,/,/,/,/,/,/
COc1ccc(NC(=O)Nc2ccc(Br)cn2)cc1,169*,0,94,0,-94,2.2,160*,120,91
O=C(Nc1ccc(N2CCOCC2)c(Cl)c1)c1cc2ccccc2o1,170*,1,84,0,-84,2.2,179*,128,94
COC(=O)c1ccc(COc2cc(O)c3c(c2)OC(C)(C)CC3=O)cc1,93,1,13,0,-13,1.3,/,/,/
CCc1nnc(NC(=O)c2sc3nc4c(cc3c2N)CCCCC4)s1,155*,-1,70,0,-70,3.4*,187*,135*,117*
Cc1nn(Cc2ccccc2Cl)c(Cl)c1C(=O)NCCc1ccccc1,173*,10*,/,0,/,3.5*,193*,120,141*
COc1ccc(N2CCN(C(c3cccs3)C(C)NS(=O)(=O)c3ccccc3)CC2)cc1 (centres undefined),90,6,-11,-1,11,0.9,/,/,/
CCOc1ccc(OCc2ccc(C(=O)N3CCOCC3)cc2)cc1,101,0,20,0,-20,1.2,/,/,/
CN(Cc1cccs1)c1nc(-c2cccnc2)nc2ccccc12,83,-4,-17,0,17,0.79,/,/,/
O=C1c2ccccc2NC(c2ccc3c(c2)OCCO3)N1c1ccc2c(c1)OCCO2 (centres undefined),119,-1,85,0,-85,4.4*,/,/,/
Cc1cc2ccccn2c1C(=O)c1cccc([N+](=O)[O-])c1,104,0,10,0,-10,1.1,/,/,/
Cc1cccc(Nc2nc(-c3ccccn3)cs2)n1,191*,1,210*,0,-210,5.6*,271*,139*,110
O=C(Nc1nc2c(Cl)cccc2s1)c1ccc(Br)o1,92,2,9,0,-9,1.8,/,/,/
Cc1nc2nc(CCc3ccccc3)nn2c(C)c1Cl,104,2,4,0,-4,1.6,/,/,/
Cc1cc(C)cc(Nc2ncc3c(n2)CCCC3=O)c1,154*,4,163*,0,-163,2.9,185*,106,107
COc1ccc(C(=O)NC(=S)Nc2ccccc2F)cc1,158*,-2,116,0,-116,3,171*,134*,100
Oc1[nH]c2ccccc2c1N=Nc1nc2ccccc2s1,155*,0,/,0,/,3.7*,208*,136*,131*
COC(=O)CN(C#N)c1nc(N(C)C)nc(N(C)C)n1,103,0,1,0,-1,1.1,/,/,/
CC(C)(C)n1ncc2c(=O)n(CC(=O)NCc3ccc(F)cc3)cnc21,160*,3,169*,0,-169,3.5*,199*,119,127*
O=C(CCCc1ccccc1)Nc1ccc2c(c1)OCCO2,151*,4,203*,0,-203,8*,162*,127,119*
O=[N+]([O-])c1cccc(S(=O)(=O)N2CCCC2)c1,107,3,26,0,-26,0.89,/,/,/
SMILES,STAT1 act,Wee1 degr inh,APP 5'UTR act,Hsp70 act,APP 5UTR inh,NF-kB neuron act,STAT1 activ conf,NFkB act STAT1ct,STAT3 act STAT1c
CC(/C=N/Nc1nc2ccccc2[nH]1)=C\c1ccccc1,192*,1,172*,0,-172,8.6*,246*,139*,114*
Fc1ccccc1Nc1nc2c(s1)CCc1ccccc1-2,198*,2,164*,0,-164,7.8*,268*,157*,161*
Clc1c(-c2ccccc2)nnn1-c1ccccc1,177*,0,153*,0,-153,4.8*,209*,137*,107
O=C1NC(=O)/C(=C\c2ccc(Oc3cnccn3)cc2)S1,140*,1,33,0,-33,2.2,/,/,/
c1ccc2sc(Nc3nc4cc5c(cc4s3)OCO5)nc2c1,187*,6,195*,0,-195,4.7*,264*,149*,124*
CCN1CCN(CCCNC(=O)c2cn(CCOC)c(=O)c3c2c2ccccc2n3C)CC1,100,-2,-24,0,24,1.1,/,/,/
O=C(c1ccc(F)cc1)c1cnc(Nc2ccccc2)s1,153*,3,126,0,-126,2.4,203*,135*,124*
COCCn1c(C)cc(C2=NNC(=Nc3ccccc3)SC2)c1C,143*,-2,155*,0,-155,0.33,/,/,/
C(=N\Nc1nc2ccccc2s1)/c1ccc2c(c1)OCO2,209*,5,180*,0,-180,3.8*,272*,123,124*
Cc1ccc(NC(=O)c2ccc(OC(=O)COc3cccc(Cl)c3)cc2)cc1,154*,6,111,0,-111,1.6,170*,129,111*
O=C1C(Cl)=C(NC2CCCCC2)C(=O)N1c1ccc(Cl)cc1,141*,-2,-14,-1,14,2.1,/,/,/
CS(=O)(=O)N1CCC(NC(=O)Cc2ccccc2)CC1,102,0,6,0,-6,1.1,/,/,/
CC1(C)C2CCC1(CS(=O)(=O)NCc1ccc(C(=O)O)cc1)C(=O)C2 (centres undefined),92,0,5,0,-5,0.93,/,/,/
N=c1c(C(=O)NCc2ccco2)cc2c(=O)n3ccccc3nc2n1CCc1ccccc1,112,0,1,0,-1,0.52,/,/,/
CCc1ccc(OCc2nnc(SCc3ccc(C(=O)O)cc3)o2)cc1,97,1,5,0,-5,1.2,/,/,/

# Bioassay records from PubChem.
